Compound activity (PubChem)
GC-B act: human GC-B receptor activators, primary screen, HEK293 GC-B cells, cGMP TR-FRET, EC30 CNP | 0% at EC30 CNP, 100% saturating CNP | activation, % at 10 µM | 370,000 tested, 0.11% active;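 active = activation at 10 µM reaching about 35% in either raw or pattern-adjusted values, limit read from the data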
Target sequence (P20594 whole entry, looked up): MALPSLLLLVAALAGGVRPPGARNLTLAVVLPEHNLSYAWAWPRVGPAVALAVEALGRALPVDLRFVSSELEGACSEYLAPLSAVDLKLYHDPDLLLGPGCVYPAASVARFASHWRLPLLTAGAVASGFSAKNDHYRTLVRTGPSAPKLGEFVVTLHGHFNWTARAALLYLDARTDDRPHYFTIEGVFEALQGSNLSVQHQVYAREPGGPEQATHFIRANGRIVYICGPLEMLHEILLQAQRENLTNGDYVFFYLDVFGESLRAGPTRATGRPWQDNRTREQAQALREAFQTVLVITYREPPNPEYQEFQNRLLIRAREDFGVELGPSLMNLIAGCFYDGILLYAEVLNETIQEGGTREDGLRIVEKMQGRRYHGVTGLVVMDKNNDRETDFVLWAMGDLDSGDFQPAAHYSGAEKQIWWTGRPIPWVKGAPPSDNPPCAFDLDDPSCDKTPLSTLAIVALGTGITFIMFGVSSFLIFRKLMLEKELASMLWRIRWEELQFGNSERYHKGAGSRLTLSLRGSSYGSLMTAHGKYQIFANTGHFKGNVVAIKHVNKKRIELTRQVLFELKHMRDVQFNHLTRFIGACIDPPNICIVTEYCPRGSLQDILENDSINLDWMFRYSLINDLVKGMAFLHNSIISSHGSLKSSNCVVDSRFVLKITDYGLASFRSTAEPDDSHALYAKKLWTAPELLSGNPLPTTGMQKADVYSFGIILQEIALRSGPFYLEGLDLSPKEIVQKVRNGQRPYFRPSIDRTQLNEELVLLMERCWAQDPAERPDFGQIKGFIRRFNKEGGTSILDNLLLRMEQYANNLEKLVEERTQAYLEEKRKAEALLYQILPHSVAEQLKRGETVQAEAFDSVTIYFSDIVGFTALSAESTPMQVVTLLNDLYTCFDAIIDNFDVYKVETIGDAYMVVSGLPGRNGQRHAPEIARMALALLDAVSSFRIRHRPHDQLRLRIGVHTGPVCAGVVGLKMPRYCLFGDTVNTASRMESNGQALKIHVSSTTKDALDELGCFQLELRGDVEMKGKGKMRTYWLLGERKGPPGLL
HSF1 inhib: HSF1 inhibitors in luciferase reporter cells, primary screen, cell-based, NIH3T3, luminescence. NIH3T3-HGL HSE-luciferase, MG132-induced, luminescence 8 h; hits give low values. activity change, negative = inhibition, % at 7.5 µM (by protocol). 300,000 tested, 0.77% active;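 active = more than half of replicate wells show activity change below -50%, luminescence cut by over half; inconclusive = some wells, but at most half, below -50%; inactive = no replicate well below -50%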;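 also: luciferase reports HSF-1 transcriptional activity via heat shock element; 0% = median of DMSO wells and -100% = zero luminescence signal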
NPR1 activator: GC-A stimulated cGMP production enhancers – HEK293 GC-A cells, cGMP TR-FRET, EC30 ANP, primary screen. Atrial natriuretic peptide receptor 1 (Homo sapiens), P16066. 0% at EC30 ANP, 100% saturating ANP. activation, % at 10 µM. 370,000 tested, 0.14% active. AID 1671463, 2021; in the data active = activation above about 40%
HSF-1 act: HSF-1 activators, primary screen, NIH3T3-HGL cells, MG132 stress, luminescence, single point; NIH3T3-HGL HSF-1 luciferase reporter, 8 h; 100% = twice DMSO control signal; 300,000 tested, 1.7% active; activation, % at 9 µM; AID 504408, 2011;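 active = mean replicate activation of at least 50% with a set share of replicates each reaching 50%; inconclusive = only one of those two conditions met; inactive = mean below 50% and too few replicates reaching it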;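 also: 0% = median of the neutral control wells and 100% = twice that signal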
aDG glyco up: activators of alpha-DG glycosylation, primary screen, uHTS, Pro5-aDG cells, AlphaScreen. alpha-DG glycosylation AlphaScreen (IIH6); 0% Pro5, 100% B10-LARGE cell signal. activation, % at 10 µM. 360,000 tested, 0.22% active;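 active = activation of at least 8% versus controls, or a plate z-score of at least 8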;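 also: Pro5 are CHO cells carrying HIG-tagged alpha-DG that lacks glycosylation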
Dyrk1A ADPGlo: rat Dyrk1A kinase inhibitors, primary screen, biochemical, single point, plate reader; Dual specificity tyrosine-phosphorylation-regulated kinase 1A (Rattus norvegicus), Q63470; ADP-Glo luminescence, NFATc1 peptide; inhibition, % at 12.5 µM; 310,000 tested, 0.43% active; in the data active = inhibition above about 50%;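 also: plate controls were vehicle with enzyme for no effect and no enzyme for full effect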
Starred values were filed as active, the others as inactive; ? = inconclusive; · = no result shown. This is a sample that favours compounds with a hit; in the whole collection about 2.5% have one here.

SMILES	GC-B act	HSF1 inhib	NPR1 activator	HSF-1 act	aDG glyco up	Dyrk1A ADPGlo
O=C(CSc1nnc(-c2ccccc2Br)o1)N1CCOCC1	0.1	-0.4	10.2	38.2	-0.1	-4.5
COc1ccccc1N(Cc1ccccc1)S(=O)(=O)c1cccc(C(=O)O)c1	0.3	5.3	2.0	-10.4	0.0	-6.0
COc1cc(/C=C2/CCc3ccccc3C2=O)cc(OC)c1OC	-1.4	42.9	6.8	72.6*	0.2	13.1
COc1ccc(S(=O)(=O)N(CC(=O)NCCCN(C)C)c2ccc(C)cc2)cc1OC	4.9	5.8	0.8	-7.1	0.3	4.8
CCCOc1ccc(C2/C(=C(/O)c3ccccc3)C(=O)C(=O)N2CCCN(C)C)cc1OC (stereo unspecified)	4.9	·	-2.0	·	0.5	-3.9
Cc1cc(=O)n2[nH]c(=O)c(N=Nc3ccccc3)c2[nH]1	-5.1	-64.3*	-1.4	-73.5	0.1	17.0
Cc1ccc(-n2cc(CNCCc3ncc(C)[nH]3)c(-c3ccc(F)cc3)n2)cc1	-1.2	6.8	-0.4	14.3	11.4*	-4.3
N/C(=N\c1nc2c(c(=O)[nH]1)CCC2)Nc1ccccc1C(F)(F)F	-4.5	18.2	2.9	56.2*	-0.1	5.2
COc1ccc2cc3cc(C(=O)NCCC(C)C)oc3nc2c1	0.4	-5.8	6.3	-15.5	0.0	11.5
COc1ccc(OC(C)C(=O)N2CCC(C)CC2)cc1 (stereo unspecified)	3.0	-66.0*	1.7	-73.2	-0.1	-5.9
S=C(Nc1ccc2nsnc2c1)N1CCCCCC1	-6.5	41.1	7.8	61.9*	5.9	-0.4
Cn1ncc(Cl)c1C(=O)Nc1cccnc1	1.0	-5.9	4.5	-3.0	-0.2	-40.8
CC(C)CC(NC(=O)CCC(=O)OCC(=O)[C@@]1(O)CCC2[C@@H]3CCC4=CC(=O)C=C[C@]4(C)C3[C@@H](O)C[C@@]21C)C(=O)O (stereo partly specified)	-2.1	-53.3*	5.2	-56.5	-0.2	-1.9
O=C(CN(c1cccc(C(F)(F)F)c1)S(=O)(=O)c1ccc(Cl)c([N+](=O)[O-])c1)NCc1ccccc1	4.4	6.3	-21.5	13.9	0.1	-5.4
O=C(/C(=C/O)N=Nc1ccccc1)c1ccc(Cl)cc1	-4.7	-22.4	0.3	-24.2	-0.2	-5.9
O=C(Nc1nc2ccccc2[nH]1)c1cccc(F)c1	-0.1	10.8	1.3	41.6	0.2	26.5
CCOc1ccc(-c2nc(CSCC(=O)NCc3ccco3)c(C)o2)cc1	7.5	-72.1*	-0.4	-74.0	0.8	-12.4
O=C(N/N=C/c1cccc(OCc2ccccc2)c1)c1cccs1	-5.2	10.1	2.8	44.2	0.3	-3.1
COc1ccccc1NC(=O)Cn1nc(Cc2cccnc2)c2ccccc2c1=O	-4.5	0.0	-3.5	-9.2	-0.1	-0.5
Cc1cccc(-n2cnc3sc(C)c(C)c3c2=O)c1	-4.6	1.6	2.8	10.3	0.0	0.4
C[C@H](C(O)c1ccccc1)N(C)C(=O)CN (stereo partly specified)	-5.4	-4.8	-2.1	-2.3	0.0	0.5
O=C1N/C(=C/c2ccc(N3CCOCC3)o2)C(=O)N1c1cccc(Cl)c1	23.1	95.3	24.2	125.3*	-0.3	0.4
FC(F)(F)c1nnc(-c2ccccc2)nc1Sc1ccc(Cl)cc1	-2.7	35.0	-0.3	40.7	-0.2	-6.2
CNCCCOc1ccc2c(c1)CCC2	-1.4	5.2	-1.3	1.3	0.5	2.6
COc1ccc(C2Nc3ccccc3C(=O)N2Cc2ccco2)cc1COc1c(C)cc(NC(C)=O)cc1C (stereo unspecified)	-27.6	·	-19.6	·	·	·
SMILES	GC-B act	HSF1 inhib	NPR1 activator	HSF-1 act	aDG glyco up	Dyrk1A ADPGlo
c1ccc(-c2ncc(-c3ccn[nH]3)s2)cc1	-12.9	30.0	7.6	52.6*	0.9	2.6
CCc1c(C)sc(NC(=S)N2CCN(CC)CC2)c1C(=O)OC	-4.7	-6.7	-4.5	-6.5	0.2	4.3
O[C@@H]1C2CCCC1[C@]1(O)CCCCC1C2 (stereo partly specified)	5.7	37.6	0.4	53.3*	0.3	0.4
COc1ccccc1Nc1nnc(SCc2nnc(-c3cc(OC)c(OC)c(OC)c3)o2)s1	-3.8	-4.6	-1.8	-3.7	-0.5	1.8
CC(C)n1cc(CN2CCCC(CNS(=O)(=O)c3cccc4cccnc34)C2)cn1 (stereo unspecified)	3.8	-66.2*	0.9	-71.2	0.0	-4.2
COc1cccc(CC2(CO)CCN(S(=O)(=O)c3ccc(OC)cc3OC)CC2)c1	-4.3	-55.9*	-6.1	-66.5	0.0	13.8
O=C(NCCC1CCCCN1S(=O)(=O)c1ccc(F)cc1)C(=O)Nc1ccccc1F (stereo unspecified)	1.8	-67.5*	3.7	-74.9	0.2	9.3
CCOC(=O)Cc1csc(NC(=O)CCN2C(=O)c3cccc([N+](=O)[O-])c3C2=O)n1	-3.5	-11.7	-3.8	-9.2	0.0	-4.4
CC(C)OCP(=O)(c1ccccc1)c1ccccc1	-1.4	0.7	-6.8	-0.8	0.3	4.1
Cc1ccc(C(=O)n2cnnc2N)cc1C	2.2	-9.0	4.2	-1.0	-0.3	-1.3
c1ccc(OCc2nc3ccccc3[nH]2)cc1	-3.7	12.9	-3.6	31.5	0.0	6.5
COc1ccc(C2Nc3ccccc3C(=O)N2Cc2ccco2)cc1COc1ccccc1F (stereo unspecified)	-9.0	35.7	-12.3	76.0*	-0.3	1.2
CCN(Cc1ccccc1)C(=O)C1CCN(Cc2sccc2C)CC1	-6.3	-56.3*	-2.2	-64.6	0.1	0.0
O=C1OCCC1Sc1nc(-c2ccccc2)cs1 (stereo unspecified)	11.6	2.0	72.5*	38.8	-0.3	-3.3
O=C(Cc1ccccc1)Nc1cc(Cl)ccc1Sc1ccccc1	-10.5	29.4	-15.8	57.8*	0.4	-3.1
COc1ccc(C(C(=O)NCCC(C)C)N(CCCO)C(=O)c2snc(C(N)=O)c2N)cc1OC (stereo unspecified)	-2.1	-6.6	-4.8	-9.9	0.0	-5.2
COCCn1c(SCc2ccc(Cl)cc2)nc2c1c(=O)[nH]c(=O)n2C	-6.5	17.0	-6.1	58.2*	0.0	·
Cc1ccc2cccnc2c1NC(=S)NC(=O)c1ccccc1	-4.8	122.0	3.1	137.2*	0.1	0.4
CCc1ccc2nc(Nc3nc(COC)cc(=O)[nH]3)nc(C)c2c1	2.3	-5.0	13.9	-3.2	1.6	32.9
CCCCN(CC)CCNC(=O)c1cc2c(=O)n(C)c3ccccc3c2n1C	-0.4	-4.7	-0.5	5.3	-0.2	49.7
CC12CCC(C/C1=N\N=C1\NC(=O)/C(=C\c3ccc(Cl)cc3)S1)C2(C)C (stereo unspecified)	1.0	-94.2*	-4.6	-94.4	0.3	2.8
CC(=O)c1sc(NC(C)c2ccccc2)nc1C (stereo unspecified)	-2.8	-1.8	3.0	-9.0	0.2	-4.7
COc1ccc(C(=O)C2CCCN(S(=O)(=O)N(C)C)C2)c(C)c1 (stereo unspecified)	7.6	4.0	-5.5	3.8	0.1	-3.5
